63 compounds from paper PMC6925144, “A prospective compound screening contest identified broader inhibitors for Sirtuin 1” (Scientific Reports, 2019) can be followed below.

Molecules are shown by their SMILES. In all, about 3,200 compounds were measured (“TSA(without NAD+) / Primary screening (TSA) / delta Tm (K)”: median about -0.07, highest 2% from about 0.37 on). Many of the other results were omitted from the sample, so the highest values are more common in it than they were.

Chain of NAD-dependent deacetylase Sirtuin 1 (Q96EB6 2-747 limits assumed): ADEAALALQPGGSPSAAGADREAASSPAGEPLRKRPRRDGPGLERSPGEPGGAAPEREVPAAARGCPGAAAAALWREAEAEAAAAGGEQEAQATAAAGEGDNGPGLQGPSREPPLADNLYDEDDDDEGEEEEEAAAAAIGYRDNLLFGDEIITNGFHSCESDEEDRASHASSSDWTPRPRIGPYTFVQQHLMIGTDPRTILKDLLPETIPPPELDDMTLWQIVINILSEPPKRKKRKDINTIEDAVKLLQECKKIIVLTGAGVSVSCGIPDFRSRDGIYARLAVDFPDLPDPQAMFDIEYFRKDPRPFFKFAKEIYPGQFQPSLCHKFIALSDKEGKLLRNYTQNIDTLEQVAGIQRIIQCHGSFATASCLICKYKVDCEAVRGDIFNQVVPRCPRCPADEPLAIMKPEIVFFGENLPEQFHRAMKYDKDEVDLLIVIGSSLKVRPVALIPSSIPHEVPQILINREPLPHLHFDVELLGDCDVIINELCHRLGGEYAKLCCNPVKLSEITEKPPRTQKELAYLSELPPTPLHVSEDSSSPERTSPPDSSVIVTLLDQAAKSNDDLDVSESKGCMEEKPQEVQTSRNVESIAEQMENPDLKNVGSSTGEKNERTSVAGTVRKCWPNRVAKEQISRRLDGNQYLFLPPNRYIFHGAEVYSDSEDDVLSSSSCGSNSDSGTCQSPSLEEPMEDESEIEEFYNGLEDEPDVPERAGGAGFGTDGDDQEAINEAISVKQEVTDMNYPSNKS

The experiment has as its target NAD-dependent deacetylase Sirtuin 1 (human, UniProt Q96EB6). The experiment in a line: primary screen, delta tm. The following applies: 10 µM. Details: single well (n = 1). The method, then: A total of 3,192 compounds extracted from the proposed lists were first screened by thermal shift assay (TSA), which determined a melting temperature shift (ΔTm) of Sirtuin 1 upon the addition of a test compound at a concentration of 10 µM (n = 1) with primary hit criteria of ΔTm > 0.45 K or ΔTm < −1.5 K. Primary hits (48 compounds) were retested in the same assay at three concentrations (5, 10, 20 µM, n = 4) for hit confirmation and for dose-dependency check. Secondary hits (41 compounds) were checked their selectivity for Sirtuin 1 based on counterscreening on unrelated protein targets (bovine carbonic anhydrase (CA) and recombinant SH2 domain of hABL1 kinase (ABL1)) at three different concentrations (5, 10, 20 µM, n = 4), which yielded 38 hit compounds, hereafter referred to as TSA hits. The TSA screening above was conducted in the absence of NAD+.
On to `O=C(NC(=S)Nc1ccc(-c2nc3ccccc3[nH]2)cc1)C12CC3CC(CC(C3)C1)C2`, for which the “TSA(without NAD+) / Primary screening (TSA) / delta Tm (K)” value was determined as 0.58 K.

On to `O=C(NC1(C(=O)N2CCN(C(=O)c3cnccn3)CC2)CCOC1)OCc1ccccc1` (stereo not drawn), for which the “TSA(without NAD+) / Primary screening (TSA) / delta Tm (K)” value is reported as -0.12 K. In the case of `COc1ccc(NC(=O)c2ccc(NC(=O)COC(=O)C34CC5CC(CC(Br)(C5)C3)C4)cc2)cc1` it was 1.08 K; in that of `O=C(NCc1cccc(NC(=O)C2CC2)c1)c1ccc(C(=O)c2ccccc2)cc1`, -0.11 K; in that of `CC(NC(=O)CNC(=O)CNC(=O)c1cccs1)c1ccccn1` (stereo not drawn), -0.23 K. In the case of `COc1ccc(N2C(=O)/C(=C/NNC(=O)C34CC5CC(CC(C5)C3)C4)c3ccccc3C2=O)cc1`, the “TSA(without NAD+) / Primary screening (TSA) / delta Tm (K)” value is 0.43 K.

As for `CC(OC(=O)c1cccc(S(=O)(=O)Nc2ccc(F)cc2)c1)c1nc2ccccc2c(=O)[nH]1` (stereo not drawn), the “TSA(without NAD+) / Primary screening (TSA) / delta Tm (K)” value is recorded as 0.02 K.

`O=C(C1=C(O)C(=O)N(CCCN2CCOCC2)C1c1ccco1)c1ccco1` (stereo not drawn): the “TSA(without NAD+) / Primary screening (TSA) / delta Tm (K)” value is -0.22 K. In the case of `Cc1sc2nc(CN3CCCC3)nc(N3CCC(C(N)=O)CC3)c2c1C`, the “TSA(without NAD+) / Primary screening (TSA) / delta Tm (K)” value was -0.12 K. In the case of `Cc1ccc(N(C)S(=O)(=O)c2cccc(C(=O)Nc3cccc(C#N)c3)c2)cc1` it was 0.43 K; in that of `NS(=O)(=O)c1ccc(C(=O)Nc2ccc3c(c2)-c2ccccc2C3)cc1`, 0.23 K. `Cc1ccc(N(C)S(=O)(=O)c2cccc(C(=O)NCCc3c[nH]c4ccccc34)c2)cc1`: the “TSA(without NAD+) / Primary screening (TSA) / delta Tm (K)” value was 0.23 K.

Consider `Cc1cc(S(=O)(=O)NCc2ccc(C(N)=O)cc2)sc1Cl`, for which the “TSA(without NAD+) / Primary screening (TSA) / delta Tm (K)” value is given as -0.11 K.

On to `O=C1CCCCC(C(=O)Nc2ccc(-c3nc4ccccc4[nH]3)cc2)N1` (stereo not drawn), for which the “TSA(without NAD+) / Primary screening (TSA) / delta Tm (K)” value came out at -0.03 K. In the case of `COc1ccc(NC(=O)c2ccccc2NC(=O)COC(=O)C23CC4CC(CC(O)(C4)C2)C3)cc1` it was 0.19 K; in that of `Cc1nc(-c2ccc(CCNC(=O)c3ccc(NC(=O)c4cccs4)cc3)s2)cs1`, 0.63 K. In the case of `Cc1ccc(Nc2nc(CSc3nnc(NCc4ccco4)s3)cs2)cc1` it was -0.17 K; in that of `CCC(N)C(N)=O` (stereo not drawn), -0.22 K. `Cc1nc2cc(NC(=O)C3Cc4ccccc4O3)ccc2o1` (stereo not drawn): the “TSA(without NAD+) / Primary screening (TSA) / delta Tm (K)” value stood at 0.03 K. In the case of `CN(c1ccccc1)S(=O)(=O)c1cccc(NC(=O)CCc2c[nH]c3ccccc23)c1` it was 0.38 K. In the case of `CC(NC(=O)COC(=O)CCCN1C(=O)c2cccc3cccc(c23)C1=O)C12CC3CC(CC(C3)C1)C2` (stereo not drawn) it was -0.34 K. In the case of `CN(c1ccccc1)S(=O)(=O)c1cccc(C(=O)NCCc2c[nH]c3ccccc23)c1` it was 0.16 K; in that of `COc1cc(C=C(C(=O)NCC2CCCO2)C(=O)NCC2CCCO2)ccc1OCC(=O)Nc1ccc(C)cc1` (stereo not drawn), -0.08 K.

In the case of `COc1ccc(NC(C)c2ccc(S(C)=O)cc2)cn1` (stereo not drawn), the “TSA(without NAD+) / Primary screening (TSA) / delta Tm (K)” value came to -0.18 K. With `CC(=O)N1Cc2ccccc2CC1C(=O)NC1CCOc2ccccc21` (stereo not drawn), the “TSA(without NAD+) / Primary screening (TSA) / delta Tm (K)” value is recorded as -0.13 K. In the case of `Cc1ncc(CN2CCC(Nc3ccc4nnnn4n3)C(C)C2)s1` (stereo not drawn) it was 0.12 K.

Regarding `CCC(NC(=O)c1ccc(C(N)=O)cc1)C(c1ccc(C)cc1)n1cncn1` (stereo not drawn), the “TSA(without NAD+) / Primary screening (TSA) / delta Tm (K)” value is on record as -0.21 K. In the case of `CCOc1ccc(CCNC(=O)COC(=O)CNC(=O)C23CC4CC(CC(C4)C2)C3)cc1OCC` it was 0.03 K; in that of `CC(C)CCN1C(=O)c2ccc(C(=O)OCC(=O)NC(C)C34CC5CC(CC(C5)C3)C4)cc2C1=O` (stereo not drawn), 0.48 K; in that of `O=C(Nc1cccc(S(=O)(=O)N2CCOCC2)c1)C(c1ccccc1)c1ccccc1`, 0.09 K. In the case of `Cc1cc(N(C)C)n2nc(C(F)(F)F)c(-c3ccccc3)c2n1` it was -0.18 K; in that of `NC(=O)C1CCN(c2nc(-c3cccnc3)nc3sc4c(c23)CCCC4)CC1`, 0.33 K. `O=c1cc(CSc2nnc(-c3ccccc3)o2)c2cc3c(cc2o1)CCC3`: the “TSA(without NAD+) / Primary screening (TSA) / delta Tm (K)” value was -0.18 K.

Consider `CC(C)(C)c1ccc(OCC(=O)NNC(=O)c2cccnc2O)cc1`, for which the “TSA(without NAD+) / Primary screening (TSA) / delta Tm (K)” value is recorded as 0.17 K. With `CC(C)Oc1ccc(C(=O)C2=C(O)C(=O)N(CCCN3CCOCC3)C2c2cccs2)cc1` (stereo not drawn), the “TSA(without NAD+) / Primary screening (TSA) / delta Tm (K)” value is -0.23 K. In the case of `CN(C)c1ccc(NC(=O)c2cccc(S(=O)(=O)N(C)c3cccc(Cl)c3)c2)cc1` it was 0.27 K; in that of `O=C1NC(=S)N/C1=C\c1ccccc1OCc1ccc(C(=O)O)cc1`, 0.38 K. In the case of `CCCCc1ccc(NC(=O)c2cccc(S(=O)(=O)N(C)c3cccc(Cl)c3)c2)cc1` it was 0.58 K; in that of `COc1ccc(C(=O)C2=C(O)C(=O)N(CCCN3CCOCC3)C2c2ccc(OC)cc2)cc1` (stereo not drawn), -0.13 K; in that of `CCNC(=O)c1cccc(NC(=O)C2CCN(S(=O)(=O)c3cc(C(C)(C)C)ccc3C)CC2)c1`, 0.17 K. In the case of `COc1ccc(NC(=O)CC23CC4CC(C2)CC(CC(=O)Nc2ccc(OC)cc2)(C4)C3)cc1` it was 0.15 K; in that of `Cc1cccc(Nc2nnc(SCC(=O)Nc3ccc(C(N)=O)cc3)s2)c1`, -0.04 K; in that of `COc1ccc(N(C)S(=O)(=O)c2cccc(C(=O)Nc3ccc4ccccc4c3)c2)cc1`, 0.82 K.

Consider `COc1ccc(N(C)S(=O)(=O)c2cccc(C(=O)Nc3ncc(C(N)=O)s3)c2)cc1`, for which the “TSA(without NAD+) / Primary screening (TSA) / delta Tm (K)” value was 0.06 K. In the case of `Cc1noc(CN2CCN(c3ncnc4c3oc3ccccc34)CC2)n1` it was -0.33 K. In the case of `Cc1ccc(C(C)(C)C)cc1S(=O)(=O)Nc1cccc(C(=O)NNC(=O)c2cccc(S(=O)(=O)Nc3cccc(C(F)(F)F)c3)c2)c1` it was 1.22 K; in that of `CCS(=O)(=O)Nc1ccc(S(=O)(=O)Nc2nccs2)c(OC)c1`, -0.18 K; in that of `NC(=O)c1cccc(CN2CCCC2c2ccsc2)c1` (stereo not drawn), -0.08 K. In the case of `CC1CN(S(=O)(=O)c2cccc(C(=O)OCC(=O)COC(=O)c3cccc(S(=O)(=O)N4CC(C)OC(C)C4)c3)c2)CC(C)O1` (stereo not drawn) it was -0.11 K; in that of `CCCOCC(=O)O`, -0.13 K; in that of `CCOc1ccc(Oc2ccc(NC(=O)CNC(=O)CC34CC5CC(CC(C5)C3)C4)cc2)cc1`, 0.38 K.

As for `c1coc(CNc2ncnc3ccsc23)c1`, the “TSA(without NAD+) / Primary screening (TSA) / delta Tm (K)” value is 0.05 K. Consider `CC(=O)c1ccc(NC(=O)C(C)OC(=O)c2cccc(S(=O)(=O)NC(C)C34CC5CC(CC(C5)C3)C4)c2)cc1` (stereo not drawn), for which the “TSA(without NAD+) / Primary screening (TSA) / delta Tm (K)” value stood at 0.35 K. In the case of `O=C(CSc1nnnn1-c1ccc(O)cc1)N1N=C(c2ccc3ccccc3c2)CC1c1ccccc1` (stereo not drawn) it was 0.49 K; in that of `CCS(=O)(=O)N1CCN(c2ccc(C(N)=O)cc2)CC1`, -0.15 K. In the case of `Cc1sc(NC(=O)C2CCN(c3ncc(C(F)(F)F)cc3Cl)CC2)c(C(N)=O)c1C` it was 0.28 K; in that of `COC(=O)c1ccccc1NC(=O)Cc1c[nH]c2ccccc12`, -0.22 K; in that of `CN(CC(=O)Nc1cccc2ccccc12)C(=O)C1=COCCO1`, -0.23 K. With `O=C(Cn1[nH]c(=O)c2ccccc2c1=O)Nc1ccc(N2CCN(Cc3ccccc3)CC2)cc1`, the “TSA(without NAD+) / Primary screening (TSA) / delta Tm (K)” value is listed as 0.02 K. In the case of `Cn1cc(C(=O)Nc2cccc(C3(C)NC(=O)NC3=O)c2)c2ccccc21` (stereo not drawn) it was -0.14 K. In the case of `CC(=C/c1ccccc1)/C=N/NC(=O)c1cc(-c2ccc(C)cc2)n[nH]1`, the “TSA(without NAD+) / Primary screening (TSA) / delta Tm (K)” value came to 1.06 K. In the case of `c1ccc(CN2CCCCCC2)c(CNc2ccc3nnnn3n2)c1` it was -0.11 K. In the case of `Cc1ccc(-c2cc(C(=O)OC(C)C(=O)Nc3cccc([N+](=O)[O-])c3)[nH]n2)cc1` (stereo not drawn) it was 0.12 K.
